Results reported in PubChem BioAssay (NCATS).
Records with an inconclusive call do not appear. Activity calls are given as the source filed them. Calls come from the whole dose curve; as a rule, active = well fitted curve in the direction sought with a large enough effect; inconclusive = small, poorly fitted or top-dose-only effect, or another doubt; inactive = no such curve, though single readings can be large; an effect the other way counts as inactive or inconclusive.

Columns and labels:
[1] = A2780 Cisplatin Sensitive Ovarian Cancer Cell Toxicity qHTS against the NCATS CANVASS Library (AID 1347353); settings: A2780 ovarian cancer viability, ATPLite luminescence, 72 h; at 91.4 µM (top of the series) unless noted; note: nearly all actives have a fitted effect of over 60% in size
In short: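 Cisplatin-sensitive A2780 ovarian cells (750/well) received compound in 11 concentrations, and were incubated 72 h at 37 °C. ATP content was measured by ATPLite luminescence; bortezomib served as control.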

[2] = UWB1.289-WTBRCA1 Cancer Cell Toxicity qHTS against the NCATS CANVASS Library (AID 1347354)
In short: (§1)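 Toxicity was measured as CellTiter-Glo luminescence after 72 h exposure to an 11-point compound series. Compound was added to 1000 cells/well 4 h after seeding.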

[3] = HEK-293 Cancer Cell Toxicity qHTS against the NCATS CANVASS Library (AID 1347355); settings: outcome: dose series up to 46.1 µM; note: nearly all actives have a fitted effect of over 65% in size
In short: as §1

[4] = HPAF-II 24hr Apoptosis Induction qHTS against the NCATS CANVASS Library (AID 1347356)
In short: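 Caspase-Glo 3/7 luminescence, read after 15 min room-temperature development, measures apoptosis in HPAF-II cells treated 24 h at 37 degrees C with an 11-point concentration series; 500 cells/well; doxorubicin control.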

[5] = HEK293 18hr Apoptosis Induction qHTS against the NCATS CANVASS Library (AID 1347357)
In short: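 Caspase-Glo 3/7 luminescence (15 min, room temperature) measured apoptosis after an 18-hour, 37 degrees C exposure of HEK293 cells (500 cells/well) to compounds in 11 points.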

[6] = HPAF-II 12hr Apoptosis Induction qHTS against the NCATS CANVASS Library (AID 1347358)
In short: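 Caspase-3/7 activation by DEVD-substrate luminescence (Caspase-Glo 3/7, 15 min, room temperature) after a 12-hour compound exposure in 11 concentrations, of HPAF-II pancreatic cells seeded at 500/well in DMEM with 10% FBS.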

[7] = HEK293 24hr Apoptosis Induction qHTS against the NCATS CANVASS Library (AID 1347359)
In short: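 HEK293 cells, 500 per well, exposed to an 11-point compound series for 24 hours at 37 degrees C. Caspase 3/7 activity read by Caspase-Glo luminescence (DEVD substrate) after 15 min at room temperature.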

[8] = HPAF-II 18hr Apoptosis Induction qHTS against the NCATS CANVASS Library (AID 1347360)
In short: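 Caspase-3/7 activation was measured with luminescent Caspase-Glo 3/7 reagent (15 min, RT) in HPAF-II cancer cells (500 cells/well). Before detection, cells had been treated for 18 h at 37 C with compounds (11 points).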

[9] = HEK293 12hr Apoptosis Induction qHTS against the NCATS CANVASS Library (AID 1347361)
In short: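 HEK293 cells (500/well, DMEM + 10% FBS) were exposed to natural products across an 11-point series for 12 hours at 37 degrees C. Caspase-3/7 activity was then measured with DEVD luciferase luminescence after 15 min at room temperature.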

[10] = system: NAD(P)H diaphorase (Clostridium kluyveri); assay: Diaphorse counterscreen qHTS: Assay Interference Panel against the NCATS CANVASS Library (AID 1347362)
In short: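 Clostridium kluyveri diaphorase in PBS + 0.01% Tween-20 preincubated 15 min with compounds. Resazurin and NADH then added for 5 min at room temperature in the dark; resorufin fluorescence read (ex 525, em 598).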

[11] = biological target: Luciferin 4-monooxygenase (Photinus pyralis) (UniProt P08659); assay: Firefly luciferase counterscreen qHTS: Assay Interference Panel against the NCATS CANVASS Library (AID 1347363)
Sequence of Luciferin 4-monooxygenase (Photinus pyralis) (P08659 whole entry, looked up): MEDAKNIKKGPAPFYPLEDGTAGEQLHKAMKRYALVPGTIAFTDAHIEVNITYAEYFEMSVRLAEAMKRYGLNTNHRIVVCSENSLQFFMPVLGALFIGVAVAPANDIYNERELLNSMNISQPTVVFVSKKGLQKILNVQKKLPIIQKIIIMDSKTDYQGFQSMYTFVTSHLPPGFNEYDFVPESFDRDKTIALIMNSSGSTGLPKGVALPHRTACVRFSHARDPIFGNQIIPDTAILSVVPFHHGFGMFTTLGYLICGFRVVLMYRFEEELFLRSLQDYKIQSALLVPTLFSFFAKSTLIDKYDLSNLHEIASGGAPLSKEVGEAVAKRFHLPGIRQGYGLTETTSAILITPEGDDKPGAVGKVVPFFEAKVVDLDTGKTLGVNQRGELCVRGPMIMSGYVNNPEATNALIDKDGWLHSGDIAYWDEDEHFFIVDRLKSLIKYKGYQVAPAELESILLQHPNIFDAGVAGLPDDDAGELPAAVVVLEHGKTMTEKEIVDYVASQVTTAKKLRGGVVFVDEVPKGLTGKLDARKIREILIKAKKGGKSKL
In short: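 Purified P. pyralis luciferase (0.04 ug/mL, 4x reagent) added to Tris-acetate buffer with 0.013 mM D-luciferin, 0.013 mM ATP and 13.3 mM Mg-acetate; compounds preincubated 15 min, then luminescence read after 5 min, RT.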

[12] = KB-8-5-11 Cancer Cell Toxicity qHTS against the NCATS CANVASS Library (AID 1347364); note: nearly all actives have a fitted effect of over 75% in size
In short: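 Viability read as CellTiter-Glo luminescence after 72 h at 37 °C, 5% CO2. 11-point compound series on 500 KB-8-5-11 cells/well in DMEM/10% FBS. Follow-up plating included 1 uM tariquidar in the medium.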

[13] = SDT Cancer Cell Toxicity qHTS against the NCATS CANVASS Library (AID 1347365);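 note: SDT canine glioma cells 500 per well in 1536 well plates; nearly all actives have a fitted effect of over 60% in size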
In short: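 Cytotoxicity taken from CellTiterGlo ATP luminescence after 72 hr at 37C, 5% CO2. Canine glioma line SDT, 500 cells/well, treated at 11 concentrations; bortezomib dose series as control.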

[14] = KB-3-1 Cancer Cell Toxicity qHTS against the NCATS CANVASS Library (AID 1347366); note: nearly all actives have a fitted effect of over 75% in size
In short: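 CellTiter-Glo luminescence measured viability after 72 h at 37C. KB-3-1 cells were seeded at 500 per well in DMEM/10% FBS.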

[15] = qHTS for ATAD5 Agonist screened against the NCATS CANVASS Library (AID 1347367);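 note: luciferase reporter driven by ATAD5 which rises upon DNA damage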
In short: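 Genotoxicity via ATAD5-luciferase luminescence after 16 h compound exposure (11-point series) at 37C in HEK293T-ATAD5 cells. CellTiter-Fluor viability read precedes the luminescence read; MMS serves as positive control.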

[16] = G06 Cancer Cell Toxicity qHTS against the NCATS CANVASS Library (AID 1347368); note: nearly all actives have a fitted effect of over 60% in size
In short: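 Viability measured by CellTiterGlo ATP luminescence after 72 hr at 37C, 5% CO2. Canine G06 glioma cells plated at 500/well. Compounds tested as 11-point qHTS titrations.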

[17] = MCF7 Cancer Cell Toxicity qHTS against the NCATS CANVASS Library (AID 1347369)
In short: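 Cytotoxicity was measured as CellTiterGlo luminescence (ATP) after 72 h at 37 °C. The cells were MCF7 at 500 per well, with an 11-point compound concentration series.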

[18] = qHTS for ATAD5 Antagonist screened against the NCATS CANVASS Library (AID 1347370);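 note: HEK293T cells carrying an ATAD5 luciferase reporter co-treated with 10 µM 5-fluorouridine; nearly all actives have a fitted effect of over 65% in size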
In short: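 Compounds (11-point) co-dosed with 10 µM 5-FUrd for 16 h at 37 °C onto HEK293T-ATAD5 luciferase reporter cells. Viability measured by CellTiter-Fluor fluorescence, then ATAD5 reporter signal by luminescence.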

[19] = J3T Cancer Cell Toxicity qHTS against the NCATS CANVASS Library (AID 1347371);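 note: J3T is a canine glioma cancer cell line seeded at 500 cells per well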
In short: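 Cytotoxicity read as CellTiterGlo ATP luminescence after 72 h incubation (37C, 5% CO2) of J3T canine glioma cells (500/well) with an 11-point compound series.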

[20] = biological target: Nuclear receptor subfamily 1 group I member 3 (Homo sapiens) (UniProt Q14994); assay: qHTS for Constitutive Androstane Receptor (CAR) Antagonist screened against the NCATS CANVASS Library (AID 1347372);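 note: cells stimulated with 50 nM CITCO agonist so inhibition reflects antagonism; luciferase from CYP2B6 promoter reporter driven by hCAR in HepG2 cells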
Sequence of Nuclear receptor subfamily 1 group I member 3 (Homo sapiens) (Q14994 whole entry, looked up): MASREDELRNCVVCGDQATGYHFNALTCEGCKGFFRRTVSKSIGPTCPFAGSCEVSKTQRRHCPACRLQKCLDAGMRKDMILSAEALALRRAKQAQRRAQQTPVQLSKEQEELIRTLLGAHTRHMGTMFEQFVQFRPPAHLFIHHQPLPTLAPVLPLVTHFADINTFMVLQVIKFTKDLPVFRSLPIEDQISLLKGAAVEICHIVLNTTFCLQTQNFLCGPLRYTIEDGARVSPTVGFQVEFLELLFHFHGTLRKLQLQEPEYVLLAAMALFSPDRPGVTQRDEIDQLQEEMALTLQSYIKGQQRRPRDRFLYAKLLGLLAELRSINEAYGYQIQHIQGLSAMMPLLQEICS
In short: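 Luminescence readout (ONE-Glo, 30 min RT) of CYP2B6-2.2kb reporter in HepG2-hCAR cells after 24hr, 37C treatment with compound against 50 nM CITCO; CellTiter-Fluor viability read beforehand.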

Measured: outcome

O=C1C[C@@H]2OCC=C3CN4CC[C@]56c7ccccc7N1[C@H]5[C@H]2[C@H]3C[C@H]46
inactive: all assays above

COc1ccc2[nH]cc(CCN)c2c1
inactive: [1] inactive [at 46.1 µM] | [2] | [3] | [4] | [5] | [6] | [7] | [8] | [9] | [10] | [11] | [12] | [14] | [15] | [16] | [17] | [18] | [19] | [20]
